# Coupling enz – qHTS Assay for Inhibitors of Fructose-1,6-bisphosphate Aldolase from Giardia Lamblia: Coupling assay counterscreen; coupling enzyme system counterscreen, AmpLite Red fluorescence; activity change, negative = inhibition, % at 58.2 µM, hits read low; 290,000 tested, 0.67% active; AID 2472, 2010; in the data active means activity change below about -30%
#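 First, compound is pin-transferred into glyceraldehyde-3-phosphate coupling-enzyme reagent at 57.5 uM final and held 10 min at RT. Next, substrate, coupling system and AmpLite Red are added. After 20 min RT, fluorescence (525/598 nm) is read.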
# Sfp PPTase inh – qHTS Assay for Inhibitors of Bacillus subtilis Sfp phosphopantetheinyl transferase (PPTase); 310,000 tested, 3.5% active; AID 1490, 2009; Potency, µM, without a hit: largest response in the series, negative = inhibition, usual class: inhibitors; Biochemical Sfp PPTase activity, qHTS; 4'-phosphopantetheinyl transferase ffp (Bacillus subtilis), Q9F4F7;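 further: the enzyme is Sfp with the accession as filed and its product quenches rhodamine fluorescence; potency means the concentration at half of the fitted maximal effect; 0% = enzyme reaction without inhibitor and -100% = no enzyme wells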
#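 Buffer: 50 mM Hepes-Na pH 7.6, 10 mM MgCl2, 0.01% Nonidet P-40, 0.01% BSA. Enzyme 15 nM, pre-exposed to compound 15 min; substrates then added and fluorescence change tracked over 30 min.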
# Tau fibril ThT – qHTS for Inhibitors of Tau Fibril Formation, Thioflavin T Binding; Microtubule-associated protein tau (Homo sapiens), P10636; recombinant tau K18 P301L, heparin-induced fibrillization, ThT fluorescence; AID 1460, 2008; Potency, µM (titrated, usually from 57.4 µM), for inactives: at the top dose activity, negative = inhibition, actives largely listed as inhibitors; 270,000 tested, 2.1% active; further: potency means the concentration at half of the fitted maximal effect; nearly all actives have a fitted effect of over 55% in size
# Target sequence (P10636 561-689 P618L limits assumed): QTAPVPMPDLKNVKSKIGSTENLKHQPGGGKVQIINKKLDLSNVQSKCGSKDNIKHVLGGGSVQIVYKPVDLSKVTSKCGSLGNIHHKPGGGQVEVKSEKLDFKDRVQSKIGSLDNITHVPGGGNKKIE
#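 Recombinant human tau K18 fragment […] carrying P301L, 15 uM unlabeled plus 0.24 uM Alexa 594-labeled, was fibrillized with 20 uM heparin in 100 mM sodium acetate pH 7 for 6 hr at 37 C; 30 uM ThT fluorescence read after 1 hr.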
# Tau fibril FP – qHTS for Inhibitors of Tau Fibril Formation, Fluorescence Polarization | Microtubule-associated protein tau (Homo sapiens), P10636 | K18 P301L tau heparin fibrillization, Alexa594 FP, 6 h | Potency, µM (titrated, usually from 57.7 µM), inactives show at the highest dose activity, negative = inhibition, usual class: inhibitors | 280,000 tested, 0.39% active | AID 1468, 2008; further: potency means the concentration at half of the fitted maximal effect; nearly all actives have a fitted effect of over 55% in size
#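 K18 P301L tau (15 uM unlabeled/0.24 uM Alexa 594-labeled, final) + compound + heparin 20 uM final; 100 mM NaOAc pH 7; 6 hr 37 C; ThT 30 uM final added, 1 hr RT; FP ex 555/em 632 nm.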
# Tau fluor counter – Counterscreen qHTS for Inhibitors of Tau Fibril Formation, Fluorescence Polarization; AID 1463, 2008; Potency, µM (titrated, usually from 57.7 µM), for inactives: top-dose activity change, negative = decrease; 280,000 tested, 0.93% active; tau K18 P301L Alexa594 fluorescence, heparin fibrillization; further: potency means the concentration at half of the fitted maximal effect; nearly all actives have a fitted effect of over 55% in size
#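 Human tau K18 P301L (15 uM unlabeled, 0.24 uM Alexa 594-labeled) in 100 mM sodium acetate pH 7 with 20 uM heparin, 6 hr at 37 C. ThT 30 uM added, 1 hr ambient; Alexa 594 FP and total fluorescence read at 555/632 nm.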
# The depositor's hits bear a star; ? = inconclusive; . = no result shown; [ ] = another dose, or the depositor's remark. Only some compounds are listed: those with a hit (about 5.2% of all), similar ones and a draw of the others. Unless noted, the call rests on the fitted dose curve; in most records, active means well fitted curve in the direction sought with a large enough effect; inconclusive means small, poorly fitted or top-dose-only effect, or another doubt; inactive means no such curve, though single readings can be large; an effect the other way counts as inactive or inconclusive. Unless noted, on the % scale 0 is the no-effect control and ±100 the full control effect.
SMILES,Coupling enz,Sfp PPTase inh,Tau fibril ThT,Tau fibril FP,Tau fluor counter
Fc1ccc(Nc2nc(SCc3cccc(F)c3)nc3ccccc23)cc1,.,.,28.8%,14.1µM*,?
Cc1ccc(S(=O)(=O)n2nc(-c3ccco3)nc2N)cc1,-2.0,89.1µM*,-3.8%,-7.2%,-12.8%
O=C(CSc1ncn[nH]1)c1cccc([N+](=O)[O-])c1,3.0,50.1µM*,?,?,-27.4%
COc1ccc(C(=O)c2c(C)oc3ccc(O)c(CN4CCOCC4)c23)cc1,-10.5,56.2µM*,-9.2%,-11.9%,-18.0%
CC1CC(C)CN(CCOCCSc2ccccc2)C1 (stereo not drawn),1.7,-20.3%,-3.0%,-5.5%,-5.8%
CC(=O)OCC(=O)[C@@]1(O)CCC2C3CCC4=CC(=O)C=CC4(C)C3C(O)C[C@]21C (stereo partly drawn),4.9,14.6%,-2.1%,1.1%,-1.8%
C/C1=C2/[N-]C(C(CC(N)=O)[C@@]2(C)CCC(=O)NCC(C)OP(=O)([O-])O[C@H]2[C@@H](O)[C@@H](n3cnc4cc(C)c(C)cc43)O[C@@H]2CO)[C@]2(C)N=C(/C(C)=C3N=C(/C=C4N=C1C(CCC(N)=O)C\4(C)C)[C@@H](CCC(N)=O)[C@]\3(C)CC(N)=O)[C@@H](CCC(N)=O)[C@]2(C)CC(N)=O.CC(=O)O.[Co] (stereo partly drawn),.,-21.4%,.,.,.
Oc1ccc2ccccc2c1/C=N/n1cnnc1,1.8,1.5%,?,4.6%,-12.8%
Cc1ccc(-c2cc(C(=O)NN3CCOCC3)c3cc(Br)ccc3n2)o1,-3.0,25.1µM*,?,-4.4%,-5.3%
Cc1ccc(NC(=O)c2sc3nc[nH]c(=O)c3c2C)cc1C,.,.,?,-7.6%,?
O=C(NC(=S)NNC(=O)c1ccccc1[N+](=O)[O-])c1ccc(Br)cc1,1.1,79.4µM*,.,.,.
CCN(Cc1ccccc1)C(=O)c1cnn(-c2ccc(F)cc2)c1-n1cccc1,.,.,-8.3%,8.8%,-4.5%
CCc1ccc(NC(=O)C(CC)n2nnc(C(=O)OC)c2C(=O)OC)cc1 (stereo not drawn),.,.,-4.8%,-7.0%,-6.5%
COC(=O)Cc1[nH]n(-c2ccccc2)c(=O)c1C(C)=Nc1ccccc1,-0.2,9.8%,?,-5.5%,-7.2%
CCOC(=O)c1nnc(-c2ccccc2)nc1Sc1c(Cl)cccc1Cl,-4.5,-6.6%,11.2µM*,-6.3%,?
N#Cc1cc2cc3c(cc2nc1N1CCCCC1)OCCO3,0.7,28.2µM*,-8.4%,-10.1%,-15.1%
Cc1cccc(N2CCN(c3ccc4cc(S(=O)(=O)N5CCC(C)CC5)ccc4n3)CC2)c1C,.,.,4.4%,-3.0%,4.0%
O=C(CNCCN1CCOCC1)Nc1ccccc1Sc1ccccc1,-2.0,56.2µM*,-0.6%,2.8%,0.7%
Cc1cc(/C=C2\SC(=S)NC2=O)c(C)[nH]1,0.9,-13.2%,15.8µM*,3.1%,?
CSc1cccc(NC(=O)/C=C/c2ccco2)c1,-5.9,56.2µM*,?,-15.4%,-18.9%
CCCCCc1ccc(OCCCC[n+]2ccc(C)cc2)c(CCCCC)c1,-6.3,50.1µM*,?,-2.4%,-15.3%
N#CC1=C(S)N(c2ccccc2)C(c2cccs2)NC1=O (stereo not drawn),-22.6,10µM*,?,?,-11.4%
CN(C)S(=O)(=O)c1ccc(-c2csc(N/N=C/c3ccc(O)cc3)n2)cc1,-4.9,50.1µM*,14.1µM*,-5.7%,10µM*[quencher]
CC(C)(C)OC(=O)N1CCC[C@H]1C(=O)N/N=C/c1ccc2nccnc2c1,3.4,6.8%,-11.3%,-4.8%,-11.7%
C(=C\c1ccco1)/c1ccc2ccccc2n1,-5.0,50.1µM*,31.6µM*,?,-22.1%
SMILES,Coupling enz,Sfp PPTase inh,Tau fibril ThT,Tau fibril FP,Tau fluor counter
O=C(CSc1nc(=O)[nH]c2c1CCCC2)Nc1ccccc1C(F)(F)F,.,.,-5.2%,6.4%,-3.3%
CCCCCCCCCCCCCC[C@@H](O)[C@@H](O)[C@H](CO)NC(C)=O,-0.8,?,.,.,.
CCCCn1c(SCC(=O)NC(C)CC)nc2ccc(N3CCOCC3)cc2c1=O (stereo not drawn),-36.0*,56.2µM*,?,-7.7%,?
CCN(CC)CCCNc1cc(-c2ccccc2)nc(C)n1,.,.,12.4%,3.9%,6.9%
CCOC(=O)c1ccc(Nc2cc(-c3ccccc3)nc(C)n2)cc1,.,.,?,?,-29.7%
CCCCNC(=O)c1sc(=S)n2c1[nH]c(=O)c1ccccc12,7.5,-4.7%,15.8µM*,?,?
Cc1cc(NCc2ccccc2)nc(-c2ccccc2O)n1,-1.2,-4.1%,?,?,12.6µM*[quencher]
O=C(C[n+]1ccc(C(=O)N/N=C/c2ccc(Br)cc2)cc1)c1ccccc1,-0.2,-23.9%,12.6µM*,-8.8%,?
COC(=O)c1scc(-c2ccc(C)cc2)c1S(=O)(=O)N1CCN(c2cccc(Cl)c2)CC1,.,.,-4.3%,-3.9%,-15.6%
IC(I)I,.,44.7µM*,.,.,.
CCc1ccc(-n2nc(CO)c(C(=O)NCCc3ccccc3)n2)cc1,.,.,0.6%,-6.9%,-3.6%
CCCCNC(=O)c1ccc2c(c1)NC(=O)C(CS(=O)(=O)Cc1cccc(C)c1)N2 (stereo not drawn),.,.,17.8µM*,?,?
CC(C)CNC(=O)C(=O)Nc1c2c(nn1-c1ccc(Cl)cc1)CSC2,.,.,-2.9%,-2.4%,5.1%
CCCn1c(NCc2ccccn2)nc2ccccc21,1.0,?,-5.1%,9.6%,0.7%
CCOc1ccc(C(=O)c2ccc(O)c(O)c2O)cc1,-3.0,50.1µM*,22.4µM*,?,?
CC1(C)C(N(O)C(=O)Nc2ccc(Cl)cc2)N(c2ccc(Cl)cc2)C(=O)N1CC(=O)NN (stereo not drawn),-1.0,100µM*,6.0%,-12.5%,-15.6%
NC(=O)c1sc2nc3c(c(-c4ccco4)c2c1N)CCCC3,4.6,-11.8%,?,10.3%,-17.5%
CCc1ccc(-c2cc(C(=O)N/N=C/c3c[nH]c4ccccc34)[nH]n2)cc1,-1.8,-0.1%,?,-6.5%,10µM*[quencher]
Cc1ccc(NC(=O)c2ccc(COc3ccccc3Cl)o2)cc1,.,.,-11.8%,-7.9%,-19.5%
CCOC(=O)C1=C(O)/C(=C/c2ccc(CNC(=O)C(=O)Nc3ccc(C)cc3)o2)N=C1C,-26.2,39.8µM*,?,2.4%,-22.6%
O=S(=O)(NCc1ccc(Cl)cc1)c1ccc2[nH]c3c(c2c1)CCCC3,.,.,-9.8%,2.0%,12.6µM*[quencher]
COc1ccc(-c2n[nH]c(=S)n2N)c(OC)c1,-0.3,35.5µM*,4.8%,4.4%,9.4%
c1ccc(CN(CCN(Cc2ccccn2)Cc2ccccn2)Cc2ccccn2)nc1,.,25.5%,?,-13.7%,-15.0%
COc1cc(/C=C2/SC(=Nc3ccc(O)cc3)NC2=O)ccc1O,6.9,-11.6%,4.47µM*,?,?
C=CCN1c2ccccc2[C@]23C[C@@H](C(=O)OC)N(C(=O)COCc4ccccc4)C2=NC(C(=O)OC)=C(C(=O)OC)[C@H]13,0.8,?,-3.8%[11.5 µM],-8.2%[11.6 µM],-4.5%[11.6 µM]
CCc1nnc(N/N=C/c2ccc(N3CCC(C)CC3)c([N+](=O)[O-])c2)n1N,-27.1,70.8µM*,12.6µM*,-5.5%,?
Cc1noc(C)c1-c1nc(N2CCN(C)CC2)c2ccccc2n1,0.7,-12.7%,.,.,.
Cc1ccc(-c2cc(C(=O)Nc3cccc(S(=O)(=O)N(C)C)c3)c3ccccc3n2)o1,-0.9,50.1µM*,.,.,.

# Compound activity from PubChem BioAssay.
